Measurements reported in the supplement of paper PMC11732987, “Enantioselective OTUD7B fragment discovery through chemoproteomics screening and high-throughput optimisation” (Communications Chemistry, 2025).

Legend:
Test in all cases: log2 ratio of Biotin-Ahx-Ub-VS probe labelling (fragment/DMSO); higher = less target engagement (more negative = stronger competition), active = hit call of the paper (q ≤ 0.05, log2 ratio ≤ -1)
Conditions in all cases: compound concentration: 200 uM; treatment time: 3 h
[1] = biological target: T1, OTUD6B (UniProt Q8N6M0)
T1 sequence (whole entry): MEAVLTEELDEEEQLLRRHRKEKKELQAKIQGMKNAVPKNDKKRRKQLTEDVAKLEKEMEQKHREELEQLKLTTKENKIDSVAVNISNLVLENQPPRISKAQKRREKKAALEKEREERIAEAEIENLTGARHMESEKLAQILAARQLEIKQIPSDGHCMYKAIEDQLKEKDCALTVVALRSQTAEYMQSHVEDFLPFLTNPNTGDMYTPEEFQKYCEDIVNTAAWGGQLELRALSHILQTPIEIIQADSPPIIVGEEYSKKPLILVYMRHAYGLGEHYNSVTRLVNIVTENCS
In short: (§1)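 Fragment (200 µM) or vehicle was incubated for 3 h with triplicate HEK293T lysate samples of 495 µg, which were then treated with Biotin-Ahx-Ub-VS at 0.5 µM final for 1 h. Labelled DUBs were enriched on NeutrAvidin, digested with LysC and trypsin, and analysed by diaPASEF LC-MS/MS. Values are average log2 fragment/vehicle ratios from an unpaired t-test on global-median-normalised Spectronaut label-free quantities, using proteins with ≥2 unique peptides.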

[2] = biological target: T2, OTUD7B (UniProt Q6GQQ9)
T2 sequence (whole entry): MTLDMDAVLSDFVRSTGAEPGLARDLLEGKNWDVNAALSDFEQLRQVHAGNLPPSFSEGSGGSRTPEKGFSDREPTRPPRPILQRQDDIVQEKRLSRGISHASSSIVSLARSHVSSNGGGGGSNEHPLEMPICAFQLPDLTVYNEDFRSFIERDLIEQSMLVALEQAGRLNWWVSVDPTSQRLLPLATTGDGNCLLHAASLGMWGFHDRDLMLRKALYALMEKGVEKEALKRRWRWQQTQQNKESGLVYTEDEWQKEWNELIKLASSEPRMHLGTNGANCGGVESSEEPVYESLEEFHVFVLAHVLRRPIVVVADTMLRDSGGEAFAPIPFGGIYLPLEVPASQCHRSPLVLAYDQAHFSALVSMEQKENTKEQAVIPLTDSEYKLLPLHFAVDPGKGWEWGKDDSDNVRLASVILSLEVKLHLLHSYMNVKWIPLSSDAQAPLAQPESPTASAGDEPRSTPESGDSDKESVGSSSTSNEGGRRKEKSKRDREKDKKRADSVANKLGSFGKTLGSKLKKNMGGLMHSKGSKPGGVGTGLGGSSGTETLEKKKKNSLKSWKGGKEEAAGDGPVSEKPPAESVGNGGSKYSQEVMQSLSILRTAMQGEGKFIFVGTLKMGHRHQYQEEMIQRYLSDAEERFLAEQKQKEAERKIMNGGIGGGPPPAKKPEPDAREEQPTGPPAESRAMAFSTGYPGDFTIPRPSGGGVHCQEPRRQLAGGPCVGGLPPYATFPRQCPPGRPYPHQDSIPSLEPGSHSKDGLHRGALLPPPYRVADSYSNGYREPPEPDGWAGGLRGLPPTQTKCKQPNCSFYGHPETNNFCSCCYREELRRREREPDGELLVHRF
In short: as §1

[3] = biological target: PRPF8 (UniProt Q6P2Q9)
In short: as §1

[4] = biological target: T3, PSMD7 (UniProt P51665)
T3 sequence (whole entry): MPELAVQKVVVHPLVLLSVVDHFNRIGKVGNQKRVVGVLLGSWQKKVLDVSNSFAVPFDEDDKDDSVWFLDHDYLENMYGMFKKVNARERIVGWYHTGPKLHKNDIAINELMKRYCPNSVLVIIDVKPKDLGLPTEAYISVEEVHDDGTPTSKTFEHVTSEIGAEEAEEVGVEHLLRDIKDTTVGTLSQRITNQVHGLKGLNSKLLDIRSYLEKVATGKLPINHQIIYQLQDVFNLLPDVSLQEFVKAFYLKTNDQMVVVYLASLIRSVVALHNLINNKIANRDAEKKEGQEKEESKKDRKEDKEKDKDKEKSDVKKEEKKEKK
In short: as §1

[5] = biological target: UCHL1 (UniProt P09936)
In short: as §1

[6] = biological target: T4, UCHL3 (UniProt P15374)
T4 sequence (whole entry): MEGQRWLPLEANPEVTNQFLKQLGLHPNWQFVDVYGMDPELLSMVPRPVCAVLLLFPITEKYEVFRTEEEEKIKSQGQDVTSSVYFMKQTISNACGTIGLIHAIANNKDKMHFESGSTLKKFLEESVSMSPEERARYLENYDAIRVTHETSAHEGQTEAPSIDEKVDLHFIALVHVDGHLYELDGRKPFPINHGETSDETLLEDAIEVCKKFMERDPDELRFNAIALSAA
In short: as §1

[7] = biological target: T5, UCHL5 (UniProt Q9Y5K5)
T5 sequence (whole entry): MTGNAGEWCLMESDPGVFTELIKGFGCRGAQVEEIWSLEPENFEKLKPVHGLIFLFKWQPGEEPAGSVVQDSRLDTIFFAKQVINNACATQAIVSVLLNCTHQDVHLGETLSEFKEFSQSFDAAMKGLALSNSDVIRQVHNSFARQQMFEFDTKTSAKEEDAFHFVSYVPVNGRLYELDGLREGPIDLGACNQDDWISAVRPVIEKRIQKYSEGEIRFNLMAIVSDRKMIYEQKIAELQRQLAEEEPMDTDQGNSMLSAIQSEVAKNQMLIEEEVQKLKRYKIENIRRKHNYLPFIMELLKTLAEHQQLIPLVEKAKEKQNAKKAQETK
In short: as §1

[8] = biological target: USP10 (UniProt Q14694)
In short: as §1

[9] = biological target: T6, USP15 (UniProt Q9Y4E8)
T6 sequence (whole entry): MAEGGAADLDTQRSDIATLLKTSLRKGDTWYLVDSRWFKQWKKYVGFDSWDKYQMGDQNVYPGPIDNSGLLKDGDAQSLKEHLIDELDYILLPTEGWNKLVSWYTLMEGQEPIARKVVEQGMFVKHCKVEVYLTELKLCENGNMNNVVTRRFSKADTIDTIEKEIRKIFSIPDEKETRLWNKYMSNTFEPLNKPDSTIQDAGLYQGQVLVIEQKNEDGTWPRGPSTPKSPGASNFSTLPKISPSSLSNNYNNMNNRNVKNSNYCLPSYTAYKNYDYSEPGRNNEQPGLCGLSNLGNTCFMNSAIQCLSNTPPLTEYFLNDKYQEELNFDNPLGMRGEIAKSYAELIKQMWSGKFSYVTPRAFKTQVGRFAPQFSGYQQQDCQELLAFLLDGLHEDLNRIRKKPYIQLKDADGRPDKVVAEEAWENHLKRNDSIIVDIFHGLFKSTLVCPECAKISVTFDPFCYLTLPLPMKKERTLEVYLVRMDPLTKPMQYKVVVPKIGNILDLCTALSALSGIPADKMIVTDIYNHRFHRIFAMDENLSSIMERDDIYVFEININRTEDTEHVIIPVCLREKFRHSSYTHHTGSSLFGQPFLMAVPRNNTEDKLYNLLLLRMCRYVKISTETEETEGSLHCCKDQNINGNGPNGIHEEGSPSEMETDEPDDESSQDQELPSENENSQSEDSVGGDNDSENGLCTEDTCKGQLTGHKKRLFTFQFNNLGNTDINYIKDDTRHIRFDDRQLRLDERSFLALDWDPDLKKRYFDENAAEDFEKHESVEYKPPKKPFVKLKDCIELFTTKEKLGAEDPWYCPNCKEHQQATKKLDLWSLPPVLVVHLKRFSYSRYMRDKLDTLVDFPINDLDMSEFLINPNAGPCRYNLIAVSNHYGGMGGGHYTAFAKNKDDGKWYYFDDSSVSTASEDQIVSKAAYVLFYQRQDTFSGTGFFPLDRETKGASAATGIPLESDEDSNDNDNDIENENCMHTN
In short: as §1

[10] = biological target: USP16 (UniProt Q9Y5T5)
In short: as §1

Measured: log2 ratio of Biotin-Ahx-Ub-VS probe labelling

Chain of USP10 (Q14694 whole entry): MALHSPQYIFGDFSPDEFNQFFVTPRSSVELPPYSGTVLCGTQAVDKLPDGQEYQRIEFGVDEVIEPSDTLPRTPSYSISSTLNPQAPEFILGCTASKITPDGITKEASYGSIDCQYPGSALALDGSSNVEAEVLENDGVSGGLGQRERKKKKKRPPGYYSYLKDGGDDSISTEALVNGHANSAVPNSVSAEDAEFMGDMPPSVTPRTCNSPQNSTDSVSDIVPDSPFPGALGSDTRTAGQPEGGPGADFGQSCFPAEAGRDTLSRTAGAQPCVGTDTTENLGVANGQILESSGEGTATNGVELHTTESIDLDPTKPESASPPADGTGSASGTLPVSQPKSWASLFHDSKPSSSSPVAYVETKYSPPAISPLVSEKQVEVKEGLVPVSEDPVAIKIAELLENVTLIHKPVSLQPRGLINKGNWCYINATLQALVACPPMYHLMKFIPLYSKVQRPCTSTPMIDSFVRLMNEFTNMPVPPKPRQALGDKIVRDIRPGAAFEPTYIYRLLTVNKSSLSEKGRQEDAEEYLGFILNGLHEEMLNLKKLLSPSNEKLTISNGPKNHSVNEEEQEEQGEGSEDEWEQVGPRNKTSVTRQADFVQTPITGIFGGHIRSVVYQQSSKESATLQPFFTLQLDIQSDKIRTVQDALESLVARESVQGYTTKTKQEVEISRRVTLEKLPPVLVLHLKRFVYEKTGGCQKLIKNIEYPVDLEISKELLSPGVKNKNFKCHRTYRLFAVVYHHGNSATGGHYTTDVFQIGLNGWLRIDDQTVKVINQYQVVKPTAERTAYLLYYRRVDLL
Chain of UCHL1 (P09936 whole entry, looked up): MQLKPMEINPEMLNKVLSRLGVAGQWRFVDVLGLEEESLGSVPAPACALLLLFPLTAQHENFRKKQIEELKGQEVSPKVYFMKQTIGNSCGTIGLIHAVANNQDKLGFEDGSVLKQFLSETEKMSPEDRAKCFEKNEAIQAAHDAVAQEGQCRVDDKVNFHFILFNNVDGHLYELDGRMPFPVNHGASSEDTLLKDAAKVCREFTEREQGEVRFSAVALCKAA
Chain of USP16 (Q9Y5T5 whole entry, looked up): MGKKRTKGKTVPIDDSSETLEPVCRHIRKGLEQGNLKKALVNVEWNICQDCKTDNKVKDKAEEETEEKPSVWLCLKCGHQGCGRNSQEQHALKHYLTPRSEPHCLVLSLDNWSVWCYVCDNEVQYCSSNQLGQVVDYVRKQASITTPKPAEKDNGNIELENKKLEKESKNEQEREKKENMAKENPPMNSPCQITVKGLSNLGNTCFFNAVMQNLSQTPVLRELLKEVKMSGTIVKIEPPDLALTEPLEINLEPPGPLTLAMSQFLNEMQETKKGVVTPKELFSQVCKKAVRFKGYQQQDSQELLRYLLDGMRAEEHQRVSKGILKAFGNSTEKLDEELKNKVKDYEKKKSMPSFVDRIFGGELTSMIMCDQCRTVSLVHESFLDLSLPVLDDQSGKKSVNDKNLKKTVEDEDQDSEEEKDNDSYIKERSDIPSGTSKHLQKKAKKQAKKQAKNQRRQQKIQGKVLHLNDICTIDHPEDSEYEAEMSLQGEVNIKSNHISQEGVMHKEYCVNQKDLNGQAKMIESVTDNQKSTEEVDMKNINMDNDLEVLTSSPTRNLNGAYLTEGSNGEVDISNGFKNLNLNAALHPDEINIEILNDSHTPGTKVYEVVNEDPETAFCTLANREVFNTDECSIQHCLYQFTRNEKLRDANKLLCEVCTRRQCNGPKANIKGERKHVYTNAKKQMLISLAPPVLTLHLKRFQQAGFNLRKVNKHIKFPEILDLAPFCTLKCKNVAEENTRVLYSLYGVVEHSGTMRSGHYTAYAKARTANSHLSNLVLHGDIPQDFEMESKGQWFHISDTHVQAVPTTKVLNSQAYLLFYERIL

O=C(CCl)Nc1cccc(C(=O)N2CCSCC2)c1
inactive: [1] -0.0782 | [2] -0.71 | [3] -0.00865 | [4] -0.0955 | [5] -0.784 | [6] 0.0211 | [7] -0.176 | [8] -0.156 | [9] -0.164 | [10] -0.0446
